Results from publication PMC5540273 (PLoS ONE, 2017).

system: EPHA1; details: concentration: 1 μM, replicates: in singlicate; n = 1
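Further: KINOMEscan kinase panel screen.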

Row | Compound | %Inh [%]
1 | COc1cc(Nc2nccc(N3CCC(NC(=O)C4COc5ccccc5O4)C3)n2)cc(OC)c1OC (centres unmarked) [GSK1379761] | 1
2 | COc1cccc(-n2cnc3c(N)ncnc32)c1 [SKF-97416] | 9
3 | CC(C)(C)c1ccc(C(=O)Nc2cn3cc(-c4ccccc4)ccc3n2)cc1 | 0
4 | COc1ccc(-c2coc3ccc(-c4nnc(SCc5cccc(C#N)c5)o4)cc23)cc1 | 7
5 | OCCCNc1nccc(-c2c(-c3cccc(C(F)(F)F)c3)nn3cc(C(F)(F)F)ccc23)n1 [GW630813] | 5
6 | COC(=O)c1c(-c2ccccc2)c2cc(Br)ccc2c(=O)n1Cc1ccc(S(C)(=O)=O)cc1 | 0
7 | Cc1cc(Nc2nc(-c3cccc(C)n3)nc3ccccc23)ccn1 [GW872411] | 0
8 | Nc1ncnc2c1ncn2-c1ccc(Cl)cc1 [AH2635] | 0
9 | CN(C)c1cc(-c2ccc3c(N)n[nH]c3c2)nc(N)n1 [GSK2219329] | 15
10 | COc1ccc(-c2cc3c(C)nc(N)nc3n([C@H]3CC[C@H](OCCO)CC3)c2=O)cn1 | 13
11 | O=C(NCc1cccs1)c1cc(C(=O)c2c(Cl)cccc2Cl)c[nH]1 [GW823670] | 0
12 | COc1cc2ncn(-c3cc(OCc4ccncc4Br)c(C(N)=O)s3)c2cc1OC [GW854278] | 25
13 | Cc1nnc(-c2ccc(C)c(-c3ccc(C(=O)O)cc3)c2)o1 [GW608005] | 0
14 | Cc1nc(N(C)[C@H]2CN(C(=O)CC#N)CC[C@H]2C)c2cc[nH]c2n1 | 0
15 | O=C1NC(=O)C(c2ccccc2)=C1Nc1cccc(O)c1 [SB-390534] | 24
16 | COc1ccc(Nc2nccc(N3CCC(NS(=O)(=O)c4ccc(NC(C)=O)cc4)C3)n2)cc1 (centres unmarked) [GSK1379729] | 23
17 | COC(=O)c1c(-c2ccccc2)c2cc(Br)ccc2c(=O)n1Cc1ccc(NC(=O)CCC(=O)O)cc1 | 24
18 | Cl.NS(=O)(=O)c1cccc(Nc2cc(-c3ccc(F)cc3)n[nH]2)c1 [GW824645] | 0
19 | Fc1cccc(CSc2nnc(-c3ccc4c(c3)CCO4)o2)c1 | 0

Row | Compound | %Inh [%]
20 | Cl.c1ccc(Cn2cnc3cc(Nc4ncnc5ccccc45)ccc32)cc1 [GW272142] | 4
21 | CN1C(=O)C(Nc2cc(Cl)c(O)c(Cl)c2)=C(c2ccc(Cl)cc2)C1=O [SB-404321] | 0
22 | COc1cc(OC)cc(-c2cc3cnc(N)nc3nc2NC(=O)NC(C)(C)C)c1 | 28
23 | Nc1ncnc2c1ncn2-c1cccc2ccccc12 [SKF-97184] | 0
24 | COc1cccc(C2=C(N(C)c3ccccc3)C(=O)NC2=O)c1 [SB-334865] | 0
25 | Cc1ccc(Oc2ccc(Nc3ncnc4cc[nH]c34)cc2C)cn1 | 13
26 | CN1C(=O)C(Nc2ccccc2)=C(c2ccccc2)C1=O [SB-300079] | 0
27 | CCc1nc(-c2cccc(C)c2)c(-c2ccncc2)s1 | 0
28 | Cc1cccc(-c2nc(Nc3ccc4c(cnn4C)c3)c3ccccc3n2)n1 [GW876731] | 6
29 | Nc1n[nH]c2nnc(-c3ccccc3)c(-c3ccccc3)c12 [GW554060] | 15
30 | CCS(=O)c1ccc(-c2coc3ccc(-c4nnc(C)o4)cc23)cc1 (centres unmarked) | 5
31 | COc1ccc(CNC(=O)NC2CCN(c3ccnc(Nc4ccc(F)cc4)n3)C2)cc1 (centres unmarked) [GSK1379706] | 0
32 | COc1ccc(-n2cnc3c(N)ncnc32)cc1 [SKF-97236] | 0
33 | COc1ccc(-c2cc3c(C)nc(N)nc3n([C@H]3CC[C@H](O)CC3)c2=O)cn1 | 12
34 | Nc1ncnc2c1ncn2-c1cccc(F)c1 [SKF-97560] | 11
35 | Cc1cccc(-c2cc(-c3c[nH]nc3-c3ccccn3)ccn2)c1 [GW679395] | 38
36 | Cc1c(Cn2c(C)nn3c(=O)cc(N4CCO[C@H](C)C4)nc23)cccc1C(F)(F)F [GSK2373690] | 4
37 | CCCNC(=O)Nc1ccc(Oc2ncnc3ccn(C)c23)cc1 | 0

system: EPHA2; details: concentration: 1 μM, replicates: in singlicate; n = 1

Row | Compound | %Inh [%]
38 | COc1cc(Nc2nccc(N3CCC(NC(=O)C4COc5ccccc5O4)C3)n2)cc(OC)c1OC (centres unmarked) [GSK1379761] | 17
39 | COc1cccc(-n2cnc3c(N)ncnc32)c1 [SKF-97416] | 0
40 | CC(C)(C)c1ccc(C(=O)Nc2cn3cc(-c4ccccc4)ccc3n2)cc1 | 0
41 | COc1ccc(-c2coc3ccc(-c4nnc(SCc5cccc(C#N)c5)o4)cc23)cc1 | 3
42 | OCCCNc1nccc(-c2c(-c3cccc(C(F)(F)F)c3)nn3cc(C(F)(F)F)ccc23)n1 [GW630813] | 0
43 | COC(=O)c1c(-c2ccccc2)c2cc(Br)ccc2c(=O)n1Cc1ccc(S(C)(=O)=O)cc1 | 22
44 | Cc1cc(Nc2nc(-c3cccc(C)n3)nc3ccccc23)ccn1 [GW872411] | 0
45 | Nc1ncnc2c1ncn2-c1ccc(Cl)cc1 [AH2635] | 12
46 | CN(C)c1cc(-c2ccc3c(N)n[nH]c3c2)nc(N)n1 [GSK2219329] | 0
47 | COc1ccc(-c2cc3c(C)nc(N)nc3n([C@H]3CC[C@H](OCCO)CC3)c2=O)cn1 | 0
48 | O=C(NCc1cccs1)c1cc(C(=O)c2c(Cl)cccc2Cl)c[nH]1 [GW823670] | 0
49 | COc1cc2ncn(-c3cc(OCc4ccncc4Br)c(C(N)=O)s3)c2cc1OC [GW854278] | 10
50 | Cc1nnc(-c2ccc(C)c(-c3ccc(C(=O)O)cc3)c2)o1 [GW608005] | 0
51 | Cc1nc(N(C)[C@H]2CN(C(=O)CC#N)CC[C@H]2C)c2cc[nH]c2n1 | 0
52 | O=C1NC(=O)C(c2ccccc2)=C1Nc1cccc(O)c1 [SB-390534] | 0
53 | COc1ccc(Nc2nccc(N3CCC(NS(=O)(=O)c4ccc(NC(C)=O)cc4)C3)n2)cc1 (centres unmarked) [GSK1379729] | 21
54 | COC(=O)c1c(-c2ccccc2)c2cc(Br)ccc2c(=O)n1Cc1ccc(NC(=O)CCC(=O)O)cc1 | 0
55 | Cl.NS(=O)(=O)c1cccc(Nc2cc(-c3ccc(F)cc3)n[nH]2)c1 [GW824645] | 0
56 | Fc1cccc(CSc2nnc(-c3ccc4c(c3)CCO4)o2)c1 | 0

Row | Compound | %Inh [%]
57 | Cl.c1ccc(Cn2cnc3cc(Nc4ncnc5ccccc45)ccc32)cc1 [GW272142] | 0
58 | CN1C(=O)C(Nc2cc(Cl)c(O)c(Cl)c2)=C(c2ccc(Cl)cc2)C1=O [SB-404321] | 0
59 | COc1cc(OC)cc(-c2cc3cnc(N)nc3nc2NC(=O)NC(C)(C)C)c1 | 0
60 | Nc1ncnc2c1ncn2-c1cccc2ccccc12 [SKF-97184] | 0
61 | COc1cccc(C2=C(N(C)c3ccccc3)C(=O)NC2=O)c1 [SB-334865] | 4
62 | Cc1ccc(Oc2ccc(Nc3ncnc4cc[nH]c34)cc2C)cn1 | 16
63 | CN1C(=O)C(Nc2ccccc2)=C(c2ccccc2)C1=O [SB-300079] | 0
64 | CCc1nc(-c2cccc(C)c2)c(-c2ccncc2)s1 | 17
65 | Cc1cccc(-c2nc(Nc3ccc4c(cnn4C)c3)c3ccccc3n2)n1 [GW876731] | 0
66 | Nc1n[nH]c2nnc(-c3ccccc3)c(-c3ccccc3)c12 [GW554060] | 6
67 | CCS(=O)c1ccc(-c2coc3ccc(-c4nnc(C)o4)cc23)cc1 (centres unmarked) | 13
68 | COc1ccc(CNC(=O)NC2CCN(c3ccnc(Nc4ccc(F)cc4)n3)C2)cc1 (centres unmarked) [GSK1379706] | 7
69 | COc1ccc(-n2cnc3c(N)ncnc32)cc1 [SKF-97236] | 13
70 | COc1ccc(-c2cc3c(C)nc(N)nc3n([C@H]3CC[C@H](O)CC3)c2=O)cn1 | 8
71 | Nc1ncnc2c1ncn2-c1cccc(F)c1 [SKF-97560] | 9
72 | Cc1cccc(-c2cc(-c3c[nH]nc3-c3ccccn3)ccn2)c1 [GW679395] | 7
73 | Cc1c(Cn2c(C)nn3c(=O)cc(N4CCO[C@H](C)C4)nc23)cccc1C(F)(F)F [GSK2373690] | 26
74 | CCCNC(=O)Nc1ccc(Oc2ncnc3ccn(C)c23)cc1 | 0
